These results are taken from PubChem BioAssay (Tox21).

The nature of assay [1]: qHTS assay to identify small molecule agonists of the estrogen related receptor signaling pathway with the pleiotropic PPARgamma coactivator (PGC) (AID 1224823). In short, it runs like this:
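Cell-based luciferase assay in the NTP-supplied PGC/ERR line, 2,000 cells/well; 18 h compound exposure at 37 C, luminescence after One-Glo.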
A general note: qHTS replaces the single test concentration by a dilution series.

Assay [2] is described as follows: qHTS assay to identify small molecule antagonists of the estrogen related receptor (ERR) signaling pathway from Tox21 library - cell viability counter screen (AID 1224834). Further: nearly all actives have a fitted effect of over 30% in size. In short, it runs like this: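 CellTiter-Fluor fluorescence measured; ERR cells; 17.5 h compound incubation at 37 C; 30 min reagent step.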
In assay [3] the target is Luciferin 4-monooxygenase (Photinus pyralis) (UniProt P08659). In words: qHTS assay to identify small molecule inhibitors of firefly luciferase (AID 1224835). Further: nearly all actives have a fitted effect of over 25% in size. In short, it runs like this:
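Inhibition of purified Photinus luciferase is measured by luminescence. Substrate levels (D-luciferin, ATP) sit at their KM values. Each compound is tested in a concentration series.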

Assay [4] can be described thus: qHTS assay to identify small molecule agonists of the constitutive androstane receptor (CAR) signaling pathway - cell viability counter screen (AID 1224836). Further: nearly all actives have a fitted effect of over 45% in size. In short, it runs like this: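 HepG2 cells stably carrying hCAR and a CYP2B6-2.2kb reporter; 15-concentration compounds plus PK11195 (final 0.75 uM), 23 hr at 37 C/5% CO2. Viability read by CellTiter-Fluor fluorescence.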

Assay [5] in a line: qHTS assay to identify small molecule antagonists of the constitutive androstane receptor (CAR) signaling pathway - cell viability counter screen (AID 1224837). Further: nearly all actives have a fitted effect of over 45% in size. In short, it runs like this:
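Using CellTiter-Fluor, viability is scored in HepG2 cells stably carrying hCAR and a 2.2kb CYP2B6 reporter after 23 hr compound exposure across 15 concentrations, with CITCO present at 50 nM.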

In assay [6] the target is Nuclear receptor subfamily 1 group I member 3 (Homo sapiens) (UniProt Q14994). In words: qHTS assay to identify small molecule antagonists of the constitutive androstane receptor (CAR) signaling pathway (AID 1224838).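 Further: HepG2 cells stably expressing hCAR with CYP2B6 luciferase reporter stimulated by CITCO; nearly all actives have a fitted effect of over 40% in size.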 In short, it runs like this: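 Reporter luminescence was quantified after 24 h exposure of hCAR/CYP2B6-2.2kb double-stable HepG2 cells to compounds at 15 concentrations in the presence of 50 nM CITCO final.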
Sequence of Nuclear receptor subfamily 1 group I member 3 (Homo sapiens) (Q14994 whole entry, looked up): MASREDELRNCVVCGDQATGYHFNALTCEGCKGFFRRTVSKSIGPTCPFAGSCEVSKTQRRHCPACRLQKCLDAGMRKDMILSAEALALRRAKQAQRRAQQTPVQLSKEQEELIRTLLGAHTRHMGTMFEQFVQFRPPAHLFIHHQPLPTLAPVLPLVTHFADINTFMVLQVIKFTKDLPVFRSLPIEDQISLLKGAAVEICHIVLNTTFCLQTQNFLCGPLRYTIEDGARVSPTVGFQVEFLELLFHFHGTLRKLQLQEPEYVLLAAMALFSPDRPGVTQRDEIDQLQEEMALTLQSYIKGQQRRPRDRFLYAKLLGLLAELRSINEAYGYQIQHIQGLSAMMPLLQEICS

For assay [7] the target is unchanged. In words: qHTS assay to identify small molecule agonists of the constitutive androstane receptor (CAR) signaling pathway (AID 1224839). Further: nearly all actives have a fitted effect of over 15% in size. Further: potency means the concentration at half of the fitted maximal effect. In short, it runs like this:
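HepG2 cells stably co-transfected with hCAR and a CYP2B6-2.2kb luciferase reporter; compounds at 15 concentrations with 0.75 uM PK11195 present. After 24 hr at 37 C, luciferase read by ONE-Glo luminescence.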

A short description of assay [8]: qHTS assay to identify small molecule antagonists of the estrogen related receptor signaling pathway with the pleiotropic PPARgamma coactivator (PGC) from Tox21 10K library - cell viability counter screen (AID 1224840; active means well fitted cell-killing curve with a large enough effect in the repeat runs, not every such curve was filed as active; further: nearly all actives have a fitted effect of over 40% in size). In short, it runs like this: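 Here the PGC/ERR cells serve as a cytotoxicity control: they are exposed to compounds for 17.5 hours at 37 C, and live-cell signal is quantified using CellTiter-Fluor fluorescence.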

Assay [9] in a line: qHTS assay to identify small molecule antagonists of the estrogen related receptor signaling pathway with the pleiotropic PPARgamma coactivator (PGC) from Tox21 10K library (AID 1224841; call rule not given here; further: actives are mostly falling curves and most rising ones were filed inactive; nearly all actives have a fitted effect of over 50% in size). In short, it runs like this:
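Each well held 2,000 PGC/ERR cells, pre-incubated six hours (37 C, 5% CO2). Test substances in DMSO were added by pin tool and left for 18 h at 37 C before luciferase detection by One-Glo.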

The nature of assay [10]: qHTS assay to identify small molecule agonists of the estrogen related receptor signaling pathway with the pleiotropic PPARgamma coactivator (PGC) from Tox21 10K library (AID 1224842). Further: nearly all actives have a fitted effect of over 15% in size. In short, it runs like this: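 Luminescence from One-Glo (30 min, room temperature) measured after PGC/ERR cells had 18 h at 37 C with pinned compound (23 nL in DMSO). Cells had been seeded at 2,000 per well and pre-incubated 6 h.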

The target in assay [11] is Thyrotropin receptor (Homo sapiens) (UniProt P16473). Description: qHTS assay to identify small molecule agonists of the thyroid stimulating hormone receptor (TSHR) signaling pathway (AID 1224843; calls by dose curve; further: nearly all actives have a fitted effect of over 45% in size). In short, it runs like this:
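HEK293 cells stably bearing the thyrotropin receptor were plated at 800 cells/well and challenged with compound (30 min, RT). Accumulated cAMP was quantified via cAMP-d2 competing for cryptate-tagged antibody.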

Assay [12] in a line: qHTS assay to identify small molecule agonists of the hypoxia (HIF-1) signaling pathway - cell viability counter screen (AID 1224844; calls by dose curve; further: nearly all actives have a fitted effect of over 50% in size). In short, it runs like this: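 Multiplexed with the HRE beta-lactamase assay, this viability read used CellTiter-Glo luminescence (30 min, RT) on HRE-bla ME-180 cells treated 17 hrs with compounds in 0.5% dialyzed FBS medium.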
A short description of assay [13]: qHTS assay to identify small molecule agonists of H2AX (AID 1224845; active means well fitted activation curve with a large enough effect in the signal ratio in the repeat runs, not every such curve was filed as active; the % refers to the signal ratio). In short, it runs like this: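 Phospho-H2AX Ser139 measured by HTRF (ex 320 nm; em 665 and 620 nm) after 24 hr antibody incubation. Compounds, 15 concentrations, 0.76% DMSO, were applied to CHO-K1 cells for 3hr at 37C before lysis.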
Assay [14] in a line: qHTS assay to identify small molecule agonists of H2AX - cell viability counter screen (AID 1224847; calls by dose curve;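 further: wild-type CHO-K1 cells; top concentration of the series differs between compounds; nearly all actives have a fitted effect of over 30% in size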). In short, it runs like this: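 CHO-K1 cells plated overnight at 37C, then exposed 3 h at 37C to compounds at 15 concentrations (0.76% DMSO final). Viability by CellTiter-Glo luminescence after 30 min at room temperature.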
Assay [15] in a line: qHTS assay to identify small molecule agonists of the estrogen related receptor (ERR) signaling pathway from Tox21 library (AID 1224849; calls by dose curve; further: nearly all actives have a fitted effect of over 15% in size). The settings on record: ERR reporter cell line, ONE-Glo luciferase, 18 h; at 92.4 µM (top of the series) unless noted. In short, it runs like this:
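Six hours post-seeding at 37 C/5% CO2, ERR cells receive DMSO-solubilised compounds; after 18 h at 37 C, ONE-Glo reagent is applied and luminescence recorded.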

Assay [16] in a line: qHTS RealTime-Glo MT Cell Viability Assay in HepG2 cells - 24 hour (AID 1224867). Further: nearly all actives have a fitted effect of over 50% in size. In short, it runs like this: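 HepG2 suspension premixed with RealTime-Glo reagents is plated at 600 cells per well and left 5 h at 37 C/5% CO2. Compounds in DMSO then go in, and bioluminescence reflecting viable cell number is recorded over 40 h.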
The nature of assay [17]: qHTS RealTime-Glo MT Cell Viability Assay in HEK293 cells - 32 hour (AID 1224868). Further: top concentration of the series differs between compounds; nearly all actives have a fitted effect of over 50% in size. In short, it runs like this: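 Reads taken at 0, 8, 16, 24, 32 and 40 h from the same wells. HEK293 cells (600/well) carried RealTime-Glo reagents from seeding, with compound added after a 5 h settle at 37 C.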
The nature of assay [18]: A CellTox Green Cytotoxicity Assay to monitor cytotoxicity in HEK293 cells - 0 hour (AID 1224869). Further: nearly all actives have a fitted effect of over 50% in size. In short, it runs like this: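 Seeding of HEK293 cells together with cytotoxicity dye preceded a 5 h incubation at 37 C/5% CO2. Test compounds in DMSO were then added and fluorescence monitored across 40 h.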
Assay [19] in a line: qHTS assay to identify small molecule agonists of the hypoxia (HIF-1) signaling pathway (AID 1224846; active means well fitted activation curve with a large enough effect in the signal ratio in the repeat runs, not every such curve was filed as active; the % refers to the signal ratio). In short, it runs like this: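 Hypoxia-pathway activation was scored as increased beta-lactamase from an HRE-controlled reporter in ME-180 cells; plated at 2,000 cells per well with 0.5% dialyzed FBS, they were exposed 17 hrs to compounds and then given CCF4-AM.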
Assay [20] can be described thus: qHTS assay to identify small molecule antagonists of the estrogen related receptor (ERR) signaling pathway from Tox21 library (AID 1224848). Further: nearly all actives have a fitted effect of over 50% in size. In short, it runs like this:
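Reading was by luminescence 30 min after ONE-Glo addition. Before that, ERR cells at 2,000 per well had rested 6 h at 37 C/5% CO2 and then received pin-tooled compounds in DMSO for 18 h at 37 C.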

Values joined by “and” are separate entries in the source; they are usually repeats but may differ in a detail not shown here. Equal values may be shown once. Records with an inconclusive call do not appear. Some structures have more than one record in an assay (separate samples or runs), and their calls can disagree. Active and inactive are the calls of the source. Unless noted, the call rests on the fitted dose curve; in most records, active means well fitted curve in the direction sought with a large enough effect in the repeat runs; inconclusive means weak or mixed curves; inactive means no such curve, though single readings can be large; an effect the other way counts as inactive or inconclusive.
On the % scale 0 is the no-effect control and ±100 the full control effect.

Sequence of Luciferin 4-monooxygenase (Photinus pyralis) (P08659 whole entry, looked up): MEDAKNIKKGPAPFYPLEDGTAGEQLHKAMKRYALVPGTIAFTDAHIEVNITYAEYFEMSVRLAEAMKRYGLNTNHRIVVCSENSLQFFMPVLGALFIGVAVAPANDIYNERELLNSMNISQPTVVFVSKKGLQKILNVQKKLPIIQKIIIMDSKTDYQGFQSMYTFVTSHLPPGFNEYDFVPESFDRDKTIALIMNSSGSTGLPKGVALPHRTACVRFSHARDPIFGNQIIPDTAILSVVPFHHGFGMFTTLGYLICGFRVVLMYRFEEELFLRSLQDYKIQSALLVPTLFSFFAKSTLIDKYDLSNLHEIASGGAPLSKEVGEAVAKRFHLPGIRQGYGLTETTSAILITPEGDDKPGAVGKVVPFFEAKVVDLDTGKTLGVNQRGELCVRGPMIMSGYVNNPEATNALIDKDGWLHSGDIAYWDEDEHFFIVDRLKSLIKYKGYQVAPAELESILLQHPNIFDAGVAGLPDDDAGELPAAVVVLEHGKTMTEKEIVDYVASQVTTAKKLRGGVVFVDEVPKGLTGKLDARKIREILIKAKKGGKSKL
Sequence of Thyrotropin receptor (Homo sapiens) (P16473 whole entry, looked up): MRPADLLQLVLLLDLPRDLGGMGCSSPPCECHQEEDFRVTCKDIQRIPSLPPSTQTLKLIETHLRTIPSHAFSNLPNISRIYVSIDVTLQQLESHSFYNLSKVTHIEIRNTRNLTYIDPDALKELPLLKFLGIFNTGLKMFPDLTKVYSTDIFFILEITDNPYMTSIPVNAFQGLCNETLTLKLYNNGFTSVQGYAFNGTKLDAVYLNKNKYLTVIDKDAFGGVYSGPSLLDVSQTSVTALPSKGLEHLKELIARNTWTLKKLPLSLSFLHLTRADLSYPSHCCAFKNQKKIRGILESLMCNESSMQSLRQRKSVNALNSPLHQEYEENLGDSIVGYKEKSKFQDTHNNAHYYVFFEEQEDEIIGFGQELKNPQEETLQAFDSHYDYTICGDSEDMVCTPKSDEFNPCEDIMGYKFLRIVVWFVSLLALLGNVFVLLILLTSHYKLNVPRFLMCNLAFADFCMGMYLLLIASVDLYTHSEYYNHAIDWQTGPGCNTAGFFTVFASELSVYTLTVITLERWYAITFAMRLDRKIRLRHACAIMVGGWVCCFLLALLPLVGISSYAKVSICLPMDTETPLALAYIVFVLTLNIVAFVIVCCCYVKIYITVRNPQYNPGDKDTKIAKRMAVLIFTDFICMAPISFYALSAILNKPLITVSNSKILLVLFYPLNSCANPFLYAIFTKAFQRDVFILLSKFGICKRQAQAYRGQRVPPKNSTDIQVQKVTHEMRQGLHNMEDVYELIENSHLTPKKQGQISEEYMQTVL

`CCOC(=O)Nc1ccc(NCc2ccc(F)cc2)nc1N`: the call in [1], in assay [10] and in assay [13] was inactive. Further, the Potency entry in assay [2], in assay [3], in assay [4], in assay [5], in [6] and in assay [7] was “inactive” each time. The Potency entry in [8], in assay [9], in [11], in assay [12], in assay [14] and in assay [16] was “inactive” each time. Moreover, the Potency entry in assay [17] and in assay [18] was “inactive” each time. Also, the activity change, positive = activation in assay [15] is -17.8% [at 42.5 µM] (inactive).
Regarding `CCCCC(CC)COC(=O)c1ccccc1O` (stereo not drawn), the Potency entry in assay [2], in [3], in assay [4], in [5], in [6] and in assay [7] was “inactive” in each case. For the same molecule, the Potency entry in [8], in assay [9], in assay [11], in assay [12], in assay [14] and in [20] was “inactive” in each case. Besides, the Potency entry in assay [16], in assay [17] and in [18] was “inactive” each time. Further, the outcome in assay [10], in [13] and in assay [19] was inactive. The activity change, positive = activation in assay [15] is 5.6% [at 42.5 µM] (inactive).
Turning to `O=S(O)CO`, the Potency result in [2], in assay [3], in assay [4], in [5], in [6] and in assay [7] was “inactive” in each case. Also, the Potency entry in assay [8], in assay [9], in [11], in assay [12], in assay [14] and in assay [20] was “inactive” each time. Further, the Potency entry in assay [16], in [17] and in assay [18] was “inactive” throughout. The result in assay [10], in assay [13] and in [19] was inactive. In addition, the activity change, positive = activation in [15] is 4.77% (inactive).
Consider `CN1CC(=O)NC1=N`, for which the Potency result in [2], in assay [3], in assay [4], in assay [5], in assay [6] and in [7] was “inactive” throughout. Moreover, the Potency entry in assay [8], in assay [9], in [11], in [12], in assay [14] and in assay [20] was “inactive” each time. The Potency result in assay [16], in assay [17] and in assay [18] was “inactive” throughout. Further, the call in assay [10], in assay [13] and in assay [19] was inactive. The activity change, positive = activation in assay [15] was 4.02% [at 42.5 µM] (inactive).
As for `Cc1cnc(NS(=O)(=O)c2ccc(N)cc2)nc1`, the Potency result in [2], in [3], in assay [4], in assay [5], in assay [6] and in assay [7] was “inactive” throughout. Moreover, the Potency entry in [8], in assay [9], in assay [11], in assay [12], in assay [14] and in assay [20] was “inactive” in each case. Also, the Potency result in assay [16], in assay [17] and in assay [18] was “inactive” in each case. Further, the molecule was classed as inactive in [10], in assay [13] and in assay [19]. Moreover, in assay [15], the activity change, positive = activation was 2.51% [at 42.5 µM] (inactive).
Turning to `COC(=O)c1c(Cl)c(Cl)c(C(=O)OC)c(Cl)c1Cl`, the molecule was classed as inactive in assay [1] and in assay [19]. For the same molecule, the Potency entry in assay [2], in assay [3], in assay [4], in [5], in assay [6] and in assay [8] was “inactive” in each case. Also, the Potency entry in [9], in assay [12], in [20], in [16] and in assay [18] was “inactive” in each case. Moreover, the Potency in assay [7] is 54.5 µM (active) and 8.63 µM (active). For the same molecule, the activity change, positive = activation in assay [15] is 4.6% (inactive) and 15.8% (active).
With `C1CN(CCOCCN2CCOCC2)CCO1`, the Potency result in assay [2], in assay [3], in [4], in assay [5], in [6] and in assay [7] was “inactive” in each case. The Potency entry in assay [8], in assay [9], in assay [11], in assay [12], in [14] and in assay [20] was “inactive” throughout. In addition, the Potency entry in [16], in assay [17] and in [18] was “inactive” throughout. In addition, the molecule was called inactive in assay [10], in [13] and in [19]. In assay [15], the activity change, positive = activation is -7.8% (inactive).
